Measured values as given in ChEMBL document CHEMBL3988442, “University of Dundee, Small-Polar-MMV Screening Library” (2021).
Out of some 48,000 compounds screened, about 13,000 (27%) showed an effect of 50% or more. This is one part of the list.

System: Wolbachia pipientis
Test: Anti-Wolbachia Cell-Based Screen
Assay type: functional
Set-up: scale not given: in the data most compounds retested in dose-response had high values
Details: 5 µM

Compared with `CC(C)CC(CCO)CNC(=O)N1CCOC2(CCCC2)C1` (stereo not given), `O=C(c1ccc(C2CCCN2)s1)N1CCC2(CCCO2)CC1` (stereo not given) is higher in “Percent Effect” value: 9.888% for the first, 16.77% for the second.

Compared with `CC1Cc2ccccc2N1Cc1occc1C(=O)O` (stereo not given), `CC(=O)NCCCSC1CCCN(c2ccccc2Cl)C1=O` (stereo not given) is higher in “Percent Effect” value: -32.9% for the first, 1.649% for the second.

Compared with `O=C(CN1CCSCC1c1ccccc1)N1CCCC1` (stereo not given), `Cc1cc(C(=O)N2CCCC2)ccc1NCC(=O)N1CCOCC1` is higher in “Percent Effect” value: -1.528% for the first, 96.96% for the second.

First: CCC(C(=O)NCc1ccn(-c2ccc(F)cc2)n1)N1CCCC1=O (stereo not given)
Second: CN(C)C(=O)CCS(=O)(=O)Cc1ccn(-c2cccc(F)c2)n1
The “Percent Effect” value of the first is higher: 13.5% for the first, -10.5% for the second.

First: Cc1nccn1C1(C(=O)O)CCN(Cc2ccc3nsnc3c2)CC1
Second: O=C(Cc1ccc2c(c1)CCO2)N1CCN(c2cnccn2)CC1
The “Percent Effect” value of the first is higher: 4.136% for the first, -10.75% for the second.

Going from `Cc1cc(C(=O)N2CCCCC2C)ccc1NCC(=O)N1CCOCC1` (stereo not given) to `Cc1cc(C(=O)N2CCCCC2C)ccc1NC(=O)N1CCOCC1` (stereo not given), the “Percent Effect” value rises from -5.879% to 99.93%.

First: Cc1cc(C(=O)N2CCCC2)ccc1NCC(=O)N1CCCCC1C (stereo not given)
Second: Cc1cc(C(=O)N2CCCC(C)C2)ccc1NCC(=O)N1CCOCC1 (stereo not given)
The “Percent Effect” value of the first is lower: 98.59% for the first, 106.6% for the second.

Going from `Cc1cc(C(=O)N2CCC(C)CC2)ccc1NS(C)(=O)=O` to `Cc1cc(C(=O)N2CCCC2)ccc1NS(C)(=O)=O`, the “Percent Effect” value falls from 7.517% to -1.573%.

Going from `Cc1cc(C(=O)N2CCCC2)ccc1NCCO` to `Cc1cc(C(=O)N2CCCCC2C)ccc1NCCCO` (stereo not given), the “Percent Effect” value rises from -9.298% to 3.863%.

Going from `COc1ccc(NC(=O)N2CCOCC(CN(C)C)C2)c(C)c1` (stereo not given) to `CCCNC(=O)CNc1ccc(C(=O)N2CCCCC2C)cc1C` (stereo not given), the “Percent Effect” value falls from -4.922% to -8.167%.

First: O=C(O)C(F)(F)F.c1cc(C2CC2)n2cnc(C3CN(Cc4nccs4)CCO3)c2c1 (stereo not given)
Second: O=C(O)C(F)(F)F.c1csc(CN2CCCn3cnc(COCC4CC4)c3C2)c1
The “Percent Effect” value of the first is higher: 7.631% for the first, -4.67% for the second.

First: Cn1ccnc1SCCNC1CCN(c2ncccn2)CC1
Second: CC1CCN(c2ccc(CNC(=O)NCCn3ccnc3)cn2)CC1
The “Percent Effect” value of the first is higher: 12.3% for the first, 0.6283% for the second.

First: CC(C)c1ccc(-c2nnn(CCNS(C)(=O)=O)n2)cc1
Second: CC(C)Cc1ccc(S(=O)(=O)Nc2ccc(=O)n(C)c2)cc1
The “Percent Effect” value of the first is higher: -15.95% for the first, -23.57% for the second.

Going from `O=C(O)C(F)(F)F.O=C(c1cccs1)N1CCC[C@]2(C[C@@H](OCc3ccncc3)CO2)C1` to `O=C(O)C(F)(F)F.OCCOCc1ncn2c1CN(Cc1cccs1)CCC2`, the “Percent Effect” value rises from -0.9808% to 0.3209%.

Going from `Cc1nc(C2CCCN(C(=O)c3cnn(C4CCCCC4)c3)C2)no1` (stereo not given) to `CCn1cc(C(=O)N2CCCC(c3noc(C)n3)C2)cn1` (stereo not given), the “Percent Effect” value rises from 101.3% to 122%.

Compared with `Cc1nc(C2CCCN(C(=O)c3cnc(C)s3)C2)no1` (stereo not given), `Cc1nc(C2CCCN(C(=O)c3cc(C)sc3C)C2)no1` (stereo not given) is lower in “Percent Effect” value: -5.153% for the first, -7.599% for the second.

Compared with `Cc1cnn(CCC(=O)N2CCCC(c3cc(C(N)=O)[nH]n3)C2)c1` (stereo not given), `Cc1cnn(CCC(=O)N2CCCC(c3noc(C)n3)C2)c1` (stereo not given) is higher in “Percent Effect” value: 5.057% for the first, 105% for the second.

Going from `Cc1nc(C2CCCN(C(=O)c3cnn(C(C)(C)C)c3)C2)no1` (stereo not given) to `Cc1cnn(CCC(=O)N2CCCC(c3nc(C)no3)C2)c1` (stereo not given), the “Percent Effect” value rises from 1.32% to 6.871%.

Going from `CC(=O)c1cc(CC(=O)NCc2ccsc2)cs1` to `Cc1ccc(CC(NC(=O)CCS(C)(=O)=O)c2ccccn2)cc1` (stereo not given), the “Percent Effect” value falls from -1.009% to -19.62%.

Compared with `CC(=O)N1C[C@H](NS(=O)(=O)N2CCOCC2)[C@@H](c2ccc(C)o2)C1`, `Cc1ccc(CN2CCCC3(CCCCN3S(C)(=O)=O)C2)s1.O=C(O)C(F)(F)F` (stereo not given) is lower in “Percent Effect” value: -11.37% for the first, -28.3% for the second.

Compared with `CN1CC(c2ccccc2)CC12CCN(C(=O)c1cncc(Cl)c1)CC2` (stereo not given), `CN(C)c1cccc(C(=O)N2CCn3c(nnc3-c3ccccc3)C2)c1` is lower in “Percent Effect” value: 1.146% for the first, 0.7654% for the second.

First: CCCc1cc(N2CCCC2Cn2nc(C)nc2C)n2ncnc2n1 (stereo not given)
Second: CCCN(CC(F)F)c1cc(COC)nc2ncnn12
The “Percent Effect” value of the first is lower: -15.77% for the first, -12.24% for the second.

Going from `CC(C)(CNC(=O)C(C)(C)Oc1ccc2c(c1)CCCC2=O)C(N)=O` to `CC(=O)NCc1ccc(C(=O)N2CCCC2c2c(C)nn(C)c2C)o1` (stereo not given), the “Percent Effect” value rises from -6.308% to 97.07%.

First: Cc1nnc2n1CCN(C(=O)c1cnc(C3CC3)s1)C2
Second: Cc1nc2cc(C(=O)N3CCn4c(nnc4C4CC4)C3)ccc2s1
The “Percent Effect” value of the first is lower: 2.098% for the first, 86.87% for the second.

Compared with `CCn1c(C2CCN(C(=O)c3ccc4sc(C)nc4c3)CC2)n[nH]c1=O`, `Cc1nc2ccc(C(=O)N3CCn4c(nnc4C4CC4)C3)cc2nc1C` is higher in “Percent Effect” value: -3.012% for the first, 122.4% for the second.

Compared with `CCc1nnc2n1CCN(C(=O)c1ccc3nc(C)c(C)nc3c1)C2`, `Cc1ccc(C)c2c(O)cc(CNCC(=O)N3CCCC3)nc12` is lower in “Percent Effect” value: 6.266% for the first, -11.62% for the second.

Going from `CN1CCN(c2ccc(NC(=O)c3ccoc3)c(C(F)(F)F)c2)CC1` to `COc1cnc(N2CCCN(c3ccc(F)cc3)CC2)nc1`, the “Percent Effect” value rises from 7.046% to 8.48%.

Compared with `O=C(c1ncncc1Cl)N1CCC2(CCCC2)CC1`, `Cc1ncncc1C(=O)N1CCCC1c1c(C)nn(C)c1Cl` (stereo not given) is higher in “Percent Effect” value: -11.62% for the first, 95.8% for the second.

First: Cn1cnc(NC(=O)C2CC(=O)N(c3cccc(F)c3)C2)n1 (stereo not given)
Second: CNC(=O)C1CC(=O)N(c2cccc(F)c2)C1 (stereo not given)
The “Percent Effect” value of the first is higher: 77.24% for the first, -1.566% for the second.

First: COc1cc(NC(=O)C2CC(=O)N(c3cccc(F)c3)C2)ncn1 (stereo not given)
Second: O=C(Cc1ccc2c(c1)CCO2)Nc1cccnc1-n1cncn1
The “Percent Effect” value of the first is higher: -6.208% for the first, -24.6% for the second.

First: O=C(Cc1ccc2c(c1)OCCO2)NCCc1nnc2n1CCC2
Second: O=C(Cc1ccc2c(c1)OCCO2)NC1CCCC1
The “Percent Effect” value of the first is higher: -0.3257% for the first, -1.576% for the second.

First: O=C(CCc1ccc2c(c1)CCO2)Nc1nnn[nH]1
Second: O=C(Cc1ccc2c(c1)OCCCO2)Nc1nnn[nH]1
The “Percent Effect” value of the first is higher: 108.2% for the first, 102.7% for the second.

First: CN(C)c1ncc(-c2cncnc2)c(C2CNCCO2)n1.Cl (stereo not given)
Second: CN(C)c1ncc(-c2ccc(F)cc2)c(C2CNCCO2)n1.Cl (stereo not given)
The “Percent Effect” value of the first is higher: 130% for the first, 112.1% for the second.

First: COc1ccc(-c2cnc(N(C)C)nc2C2CNCCO2)cc1.Cl (stereo not given)
Second: O=C(c1cc(-c2ccc(O)cc2)n[nH]1)N1CCCC1c1cccnc1 (stereo not given)
The “Percent Effect” value of the first is higher: 76.7% for the first, -9.956% for the second.

Compared with `Cc1csc(C(C)(C)NCCCS(C)(=O)=O)n1`, `CCOCc1nn(C)c2c1CN(Cc1cccs1)CC2.O=C(O)C(F)(F)F` is higher in “Percent Effect” value: -31.79% for the first, 87.87% for the second.

First: CC(C)C(O)C(=O)N1CCC2(CC1)c1nc[nH]c1CCN2S(C)(=O)=O (stereo not given)
Second: COCc1nn(C(C)C)c2c1CCN(Cc1cccs1)C2.O=C(O)C(F)(F)F
The “Percent Effect” value of the first is lower: -6.881% for the first, 0.7419% for the second.

First: O=C(c1cccnc1)N1CCCC1c1nc(O)cc(-c2ccccn2)n1 (stereo not given)
Second: O=C(c1ccncc1)N1CCCC1c1nc(O)cc(-c2ccccn2)n1 (stereo not given)
The “Percent Effect” value of the first is lower: 120.2% for the first, 134.3% for the second.

First: CCc1cc(O)nc(C2CCCN2C(=O)c2cccnc2)n1 (stereo not given)
Second: CC(C)(C)C(=O)N1CCCC1c1nc(O)cc(-c2ccccn2)n1 (stereo not given)
The “Percent Effect” value of the first is lower: -9.162% for the first, -2.189% for the second.

Going from `O=C(c1ccc2c(c1)COC2)N1CCN(CC2CC2)CC1` to `COc1ccc(CNC(=O)N2CCCN(CC3CCCCC3)CC2)cn1`, the “Percent Effect” value falls from -6.158% to -6.571%.

Compared with `CCN1CCc2c(c(COC)nn2C)C1`, `CCOCc1nn(C)c2c1CN(CCO)CC2` is higher in “Percent Effect” value: -29.06% for the first, 105.8% for the second.

Going from `CC(C)OCc1nn(C)c2c1CN(Cc1cccs1)CC2.O=CO` to `Cn1nc(COCC2CC2)c2c1CCN(Cc1cccs1)C2.O=C(O)C(F)(F)F`, the “Percent Effect” value rises from 90.1% to 99.16%.

Going from `CCOCc1nn(C)c2c1CN(C(=O)c1ccno1)CC2` to `Cn1nc(COCC2CC2)c2c1CCN(Cc1ccco1)C2.O=C(O)C(F)(F)F`, the “Percent Effect” value falls from -1.809% to -12.11%.

Compared with `CCOCc1nn(CC2CC2)c2c1CN(Cc1ccco1)CC2.O=C(O)C(F)(F)F`, `COCc1nn(CC2CC2)c2c1CN(Cc1cccs1)CC2.O=C(O)C(F)(F)F` is higher in “Percent Effect” value: -45.76% for the first, -6.214% for the second.

Compared with `CCOCc1nn(CC2CC2)c2c1CN(Cc1cccs1)CC2.O=C(O)C(F)(F)F.O=C(O)C(F)(F)F`, `Cc1nc(NC(C)C)nc2c1CN(Cc1cccs1)CC2` is lower in “Percent Effect” value: 105% for the first, 0.7721% for the second.

First: CN(C)c1ncccc1NC(=O)COC1CCCC1
Second: Cc1nn(C)c(Cl)c1C1CCCN1C(=O)c1cc[nH]n1 (stereo not given)
The “Percent Effect” value of the first is higher: 0.222% for the first, -2.963% for the second.

Compared with `CN(CC1CCN(c2ccccc2)C1)c1ccc(Cn2ccnc2)cn1` (stereo not given), `CC(C)N1CCCC(CN(C)c2ccc(Cn3ccnc3)cn2)C1` (stereo not given) is higher in “Percent Effect” value: -14.61% for the first, -1.53% for the second.

First: c1cn(Cc2nnc(C3CCN(C4CCCCC4)CC3)n2C2CC2)cn1
Second: c1cn(Cc2ccc(N3CCCN(C4CCCC4)CC3)nc2)cn1
The “Percent Effect” value of the first is lower: 13.15% for the first, 96.41% for the second.

First: c1csc(CN2CCCN(c3ccc(Cn4ccnc4)cn3)CC2)c1
Second: Fc1ccc(N2CCCN(c3ccc(Cn4ccnc4)cn3)CC2)cc1
The “Percent Effect” value of the first is lower: 106.4% for the first, 119.2% for the second.

Compared with `c1csc(-c2cc(CN3CCN(c4cnccn4)CC3)no2)c1`, `c1cc(CN2CCCN(c3ccc4cc[nH]c4n3)CC2)ccn1` is lower in “Percent Effect” value: -0.0676% for the first, -27.97% for the second.

Compared with `OC1CCN(C2CCN(c3ccc(Cn4ccnc4)cn3)CC2)CC1`, `O=C(NCCn1ccnc1)NCc1ccc(N2CCCCCC2)nc1` is lower in “Percent Effect” value: 89.01% for the first, 15.34% for the second.

Compared with `CCOc1ccc(C(=O)N2Cc3cnc(CC(C)C)nc3C2)o1`, `Cc1nn(C)c(Cl)c1C1CCCN1C(=O)c1cnccn1` (stereo not given) is higher in “Percent Effect” value: -22.23% for the first, 91.27% for the second.

Compared with `C[S+]([O-])c1nncn1CC(=O)c1ccc(Br)cc1` (stereo not given), `Cc1ccn2cc(C(=O)N3CCCC3c3c(C)nn(C)c3C)nc2c1` (stereo not given) is higher in “Percent Effect” value: -5.183% for the first, 3.405% for the second.

For `Cc1nn(C)c(Cl)c1C1CCCN1C(=O)c1csnn1` (stereo not given), the “Percent Effect” value was 106%.
